Rows were chosen to be rich in hits. Some 2.4% of all compounds tested hit in one or more screens of this group.
Pol iota inh: blocks human DNA polymerase iota activity. actives 1% (n = 390,000). AID 588590. Potency, µM (top dose mostly 115 µM), actives largely listed as inhibitors. Pol iota fluorescent replication assay, 10 min
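Pol iota at 10 nM preincubated 15 min with compounds at room temperature; reaction started with fluorescent substrate, 50 nM final. Fluorescence read kinetically at 0 and 10 min; buffer-only wells as negative control.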
FEN1 inh: human FEN1 inhibition; P39748; Recombinant FEN1 flap cleavage, fluorescence, 15 min; Potency, µM (series often up to 114 µM), usual class: inhibitors; actives 0.35% (n = 390,000); note: nearly all actives have a fitted effect of over 65% in size
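Quantitative HTS format: each compound was titrated, incubated with 10 nM nuclease for 15 min at room temperature, then challenged with flap substrate at 50 nM final. Signal change over 15 min gave concentration–effect curves.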
Pol beta inh: inhibitors of human DNA polymerase beta; Potency, µM (titrated, usually from 114 µM), actives largely listed as inhibitors; AID 485314; P06746; Pol beta primer extension/strand displacement, fluorescence kinetic; actives 1.3% (n = 340,000)
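10 nM enzyme + cpd, 15 min RT; start with substrate 50 nM final; read 0 min and after 10 min RT. Corrected, normalized data; 4-parameter Hill curve fit.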
POLH inh: DNA polymerase eta (human) inhibition. Potency, µM (highest dose often 114 µM), hits mostly inhibitors. recombinant Pol eta, fluorescent DNA replication assay. AID 588591. Q9Y253. actives 1.2% (n = 390,000)
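Pol eta at 10 nM preincubated with compounds 15 min at room temperature; reaction started with fluorescent substrate (50 nM final) and read kinetically at 0 and 10 min.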
WRN inhibitor: inhibitors of human WRN helicase; AID 651768; WRN helicase unwinding, fluorescent forked duplex, kinetic; Potency, µM (doses to about 114 µM), most hits filed as inhibitors; actives 0.46% (n = 360,000); Q14191; note: nearly all actives have a fitted effect of over 55% in size
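Enzyme (20 nM final) and test compound sit together 15 min at room temperature before substrate addition. Substrate is a single-forked duplex oligonucleotide (100 nM) labelled with fluorophore and quencher, with 2 mM ATP; helicase unwinding raises red fluorescence, read kinetically.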
Pol kappa inh: DNA polymerase kappa (human) inhibition. Q9UBT6. purified Pol kappa, fluorescent DNA synthesis assay, 10 min. Potency, µM (titrated, usually from 107 µM), hits mostly inhibitors. actives 0.53% (n = 400,000). AID 588579
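Readout: fluorescence, taken kinetically at 0 and 10 min. Conditions: 10 nM Pol kappa, 15 min RT compound preincubation, 50 nM substrate final. Controls: enzyme-free buffer wells.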
TbPGK inh: blocks T. brucei phosphoglycerate kinase. shares compounds with Pol kappa inh. TbPGK coupled GAPDH assay, Kinase-Glo luminescence. Potency, µM (series often up to 57.5 µM), usual class: inhibitors. actives 79% (n = 500); note: nearly all actives have a fitted effect of over 65% in size
Pol iota confirm: Human Pol iota inhibitor confirmatory assay; Pol iota primer extension, TAMRA/BHQ fluorescence; shares compounds with Pol kappa inh; actives 77% (n = 1,500); Potency, µM, usual class: inhibitors
Large screens that a line does not name were inactive (follow-up assays come after a bar, where shown). Calls come from the whole dose curve; as a rule, active = well fitted curve in the direction sought with a large enough effect; inconclusive = small, poorly fitted or top-dose-only effect, or another doubt; inactive = no such curve, though single readings can be large; an effect the other way counts as inactive or inconclusive.

CC(C)OC(=O)/C(C#N)=C/c1ccc(-c2ccc(Cl)c(Cl)c2)o1	none (no result: WRN inhibitor)
O=C(NCCc1ccccc1)c1cc(Nc2ccccc2)nc2ccccc12	none (no result: WRN inhibitor)
O=C(O)c1c2c(nc3ccc(S(=O)(=O)N4CCC(C(=O)NCc5ccccc5)CC4)cc13)CCCC2	none (no result: Pol iota inh, FEN1 inh, Pol beta inh, Pol kappa inh)
Cc1ccc(O)c(N=Nc2ccccc2)n1	none | TbPGK inh 14.6µM
O=C(c1c(F)c(F)c(F)c(F)c1F)N1CCN(Cc2ccc3c(c2)OCO3)CC1	none (no result: Pol beta inh)
COc1ccc(C=C(C#N)C(=O)c2ccccc2)cc1	none (no result: Pol iota inh, FEN1 inh, Pol beta inh, POLH inh, Pol kappa inh)
O=[N+]([O-])c1ccc(O/N=[N+](\[O-])N2CCCC2)c([N+](=O)[O-])c1	Pol iota inh inconclusive (no result: Pol beta inh, POLH inh, WRN inhibitor)
COc1ccc(-c2ccc3oc(-c4ccc(OC)cc4)c(C#CCCO)c3c2)cc1	Pol iota inh 35µM, POLH inh 45µM (no result: Pol beta inh) | Pol iota confirm 38
O=C1C2C3C=CC(CC3)C2C(=O)N1c1nccs1 (centres undefined)	Pol iota inh 16µM, Pol beta inh 22µM, POLH inh inconclusive, WRN inhibitor 40µM, Pol kappa inh 18µM | Pol iota confirm 75
COc1cc([N+](=O)[O-])ccc1NC(=O)COC(=O)c1ccc(NC(N)=O)cc1	FEN1 inh inconclusive, Pol beta inh inconclusive, POLH inh inconclusive | Pol iota confirm 42.3
CCOc1ccc(C=NNc2ccc(S(=O)(=O)Nc3ccccc3C(=O)O)cc2[N+](=O)[O-])cc1OC	Pol iota inh inconclusive, FEN1 inh 79.4µM, POLH inh inconclusive, WRN inhibitor inconclusive, Pol kappa inh inconclusive (no result: Pol beta inh) | TbPGK inh 8.19µM
Cc1ccc2nc3sc(C(=O)Nc4ccc(F)cc4)cc3cc2c1	Pol iota inh inconclusive, Pol beta inh 2.5µM (no result: WRN inhibitor) | Pol iota confirm 75
CC(C(=O)Nc1ccc(C(=O)O)c(O)c1)N1C(=O)/C(=C\c2ccco2)SC1=S (centres undefined)	Pol iota inh inconclusive, Pol beta inh inconclusive, POLH inh 3.2µM, WRN inhibitor 40µM | TbPGK inh 23µM
C=C(C)C(=O)OCCCCCCOc1ccc(C(=O)O)cc1	Pol iota inh 14µM, Pol beta inh 71µM, POLH inh 35µM, Pol kappa inh 25µM | TbPGK inh 9.2µM
COc1ccc(NC(=O)C2=C(C)Nc3nc(SCc4ccccc4C)nn3C2c2ccc(Br)cc2)cc1 (centres undefined)	none (no result: WRN inhibitor)
O=C(CCCn1c(=O)c2ccccc2n(Cc2ccc(F)cc2Cl)c1=O)NCCc1ccc(Cl)cc1	none (no result: WRN inhibitor)
COc1ccc(NC(=O)CSC2=Nc3ccccc3C3=NC(CCC(=O)NCc4ccc(F)cc4)C(=O)N23)cc1Cl (centres undefined)	none (no result: WRN inhibitor)
Cc1ccccc1C(=O)Nc1ccc2c(C#N)c3nc4ccccc4nc3n2c1	FEN1 inh inconclusive, Pol beta inh inconclusive, POLH inh 10µM, WRN inhibitor 56µM | Pol iota confirm inconclusive
O=C(CCN1C(=O)/C(=C/c2ccc(Cl)cc2)SC1=S)Nc1cccc(C(=O)O)c1	FEN1 inh inconclusive, POLH inh 89µM, WRN inhibitor 56µM | Pol iota confirm inconclusive
O=C(Nc1ccccc1)Nc1ccc(C(=O)N2CCCC2)cc1	none | TbPGK inh 16µM
Cc1occc1C(=O)N/N=C/c1ccc(N(C)C)cc1	none | TbPGK inh 10µM
CC(C)(C)OC(=O)N1CCC(c2c(C(=O)NCc3cccc(Cl)c3)cnn2-c2ccc(F)cc2)CC1	none (no result: WRN inhibitor)
C=CCN1C=C2C(=O)C(C)(OC(=O)c3cnc4ccccc4n3)C(=O)C=C2C=C1/C=C/COC (centres undefined)	Pol iota inh inconclusive, POLH inh 25.1µM, Pol kappa inh inconclusive (no result: Pol beta inh) | Pol iota confirm inconclusive
CC(C)=CCc1cc(-c2oc3cc(O)cc(O)c3c(=O)c2O)ccc1O	Pol iota inh inconclusive, POLH inh inconclusive (no result: Pol beta inh) | TbPGK inh inactive
O=C1CCCc2[nH]c(=O)c(C(=O)NCc3ccccc3)cc21	none (no result: Pol beta inh, POLH inh, WRN inhibitor)
C/C(=N/OC(=O)c1ccc(C)cc1)c1cccs1	none | TbPGK inh 10.3µM
Cc1csc(NC(=O)c2cn3ccccc3n2)n1	Pol beta inh inconclusive | TbPGK inh 18.3µM
O=C1Nc2ccccc2C1=Nc1ccc(S(=O)(=O)Nc2nccs2)cc1	Pol iota inh 8.9µM, FEN1 inh 50µM, POLH inh 20µM, WRN inhibitor 20µM, Pol kappa inh inconclusive | TbPGK inh 18µM
CC(=O)Nc1ccc(S(=O)(=O)N2CCC(N3CCN(Cc4ccc(C)cc4)C(=O)C3=O)CC2)cc1	Pol iota inh 79µM, Pol beta inh 45µM, POLH inh inconclusive (no result: WRN inhibitor) | Pol iota confirm inconclusive

Bioassay records (PubChem)
